In PubChem BioAssay AID435030 (The Scripps Research Institute Molecular Screening Center, 2010) one finds inhibition data, which are given here for 62 compounds.

SMILES strings stand for the structures. “And” between values parts separate entries of the source, which are not always exact repeats. Equal entries are not always repeated. Among all 330,000 compounds or so, about 940 (0.28%) were called active. Cut-off read from the data, not from the text of the source: active = inhibition above about 12%; inactive = the rest. The sample as a whole holds a higher share of actives than the screen did. More than one record can exist for a structure, and the calls need not agree.

The nature of this assay: growth inhibition of E. coli expressing H. pylori AddAB, primary screen, AddAB inhibitor project, absorbance (AID 435030).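 Note: 0% = vehicle wells of infected cells.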 Particulars: at 11.9 µM, stronger effect = higher value.
As for `CC1(C)CC(N2CCN(C(c3ccccc3)c3ccccc3)CC2)=CC(=[N+]2CCCCC2)C1`, the inhibition was 1.52% (inactive).
For the compound `COC(=O)c1cc(S(=O)(=O)N2CCC(C(N)=O)CC2)oc1C`, the inhibition was -2.11% (inactive).
As for `COc1ccc(C(=O)c2oc3ccc(Br)cc3c2NC(C)=O)cc1`, the figure is 100% (active).
Take `COc1cc(NS(=O)(=O)c2ccc(NC(=O)c3ccc([N+](=O)[O-])cc3)cc2)ncn1`: the inhibition is 0.95% (inactive).
The figure for `Cc1ccc(NC(=O)C(C)Sc2nnc(C3CC3)n2C2CC2)cc1S(=O)(=O)N1CCOCC1` (configuration not stated) is -0.26% (inactive); for `COc1cccc(C(=O)N2CCC(n3nccc3NC(=O)C3CCOC3)CC2)c1` (configuration not stated) it is 0.08% (inactive); for `CO/N=C(\C(=O)N[C@@H]1C(=O)N2C(C(=O)O)=C(COC(C)=O)CS[C@H]12)c1csc(N)n1` (stereo in doubt) it is 98.8% (active) and 99.7% (active) and -0.42% (inactive).
The figure for `Cc1cccc(NC(=O)Cn2cc(C(=O)c3ccco3)c3ccccc32)c1` is 13.8% (active); for `COc1c(N2CCN(C(=S)Nc3ccccc3F)C(C)C2)c(F)cc2c(=O)c(C(=O)O)cn(C3CC3)c12` (configuration not stated) it is 99.7% (active); for `COc1ccc(Cl)cc1C(=O)OCC(=O)NCc1cccs1` it is 0.75% (inactive).
The figure for `CCOC(=O)c1ccccc1N1C(=O)C2Sc3[nH]c(=O)sc3C(/C=C/c3ccccc3)C2C1=O` (configuration not stated) is 2.63% (inactive); for `CC1CCN(C(=O)Cn2cc(C(=O)c3ccco3)c3ccccc32)CC1` it is 0.41% (inactive).
`CC(=O)Nc1ccc(CN2CCN(Cc3ccc(F)c(F)c3)C(CCO)C2)cc1` (configuration not stated): the inhibition was 2.22% (inactive).
The figure for `CCOC(=O)c1ccc(NC(=O)Cc2cccs2)cc1` is 3.49% (inactive).
For `COc1ccccc1NC(=S)N1CCC(NC(=O)C23CC4CC(CC(C4)C2)C3)CC1`, the inhibition is 4.75% (inactive).
On to `S=c1[nH]nc(-c2ccc(Cl)cc2)n1CC1CCCO1` (configuration not stated), for which the inhibition was 0.6% (inactive).
`FC(F)(F)c1ccc2nnc(-c3c(Cl)cccc3Cl)n2c1`: the inhibition is 2.64% (inactive).
The figure for `Cc1c(C=O)c2ccccc2n1CC(=O)O` is -5.83% (inactive); for `CC1CCCN(C(=O)c2ccc3c(c2)C(=O)N(CCC2=CCCCC2)C3=O)C1` (configuration not stated) it is 22.9% (active).
The figure for `CCOc1cc(S(=O)(=O)NCc2ccc3c(c2)OCO3)ccc1F` is 1.89% (inactive); for `COc1nc(N(C)C)nc(N2CC(=O)N(CCNS(=O)(=O)c3ccc(C)cc3)C2=N)n1` it is -0.32% (inactive).
As for `CCCCOc1ccc(Cl)cc1CSc1nncn1N`, the figure is 0.43% (inactive).
`Cc1nn(CC#N)c(=O)n1N(C)c1ncc(C(F)(F)F)cc1Cl`: the inhibition is -0.77% (inactive).
As for `COC(=O)N/N=C/c1ccc(-c2ccc(Cl)c(Cl)c2)o1`, the figure is 1.71% (inactive); as for `O=C(COC(=O)Cn1[nH]c(=O)c2ccccc2c1=O)Nc1c(Cl)cccc1C(F)(F)F`, -0.85% (inactive).
As for `O=C(CSc1ccc(-c2ccccc2)nn1)NCC1CCCO1` (configuration not stated), the figure is -1.35% (inactive).
As for `Cc1cc(C)c(S(=O)(=O)N2CCCC2CNC(=O)c2ccc3c(c2)OCO3)c(C)c1` (configuration not stated), the figure is 2.32% (inactive).
For the compound `O=C(c1[nH]ncc1-c1ccc(Cl)cc1)C1CO1` (configuration not stated), the inhibition is 12.5% (active).
As for `CCn1cc(C(=O)NCCC(=O)NCCO)c(=O)c2cc3c(cc21)OCO3`, the figure is -2.55% (inactive); as for `CN1C(=O)c2ccc(C(=O)Nc3ccc(Br)cn3)cc2C1=O`, -3.02% (inactive).
For `COc1ccc2cc(CCl)c(Cl)nc2c1`, the inhibition was -0.08% (inactive).
The figure for `CC(C)(C)NC(=O)COC(=O)c1cc(Cl)ccc1[N+](=O)[O-]` is 57.9% (active).
For `CCN1CCC2(CCN(Cc3cn[nH]c3-c3ccc(OC)c(F)c3)C2)C1` (configuration not stated), the inhibition was 0.65% (inactive).
As for `COc1ccc(CC(=O)Nc2c(C(N)=O)oc3ccccc23)cc1`, the figure is 2.54% (inactive).
As for `O=C(CCCN1C(=O)CCC1=O)Nc1ccc(Cl)c(C(F)(F)F)c1`, the figure is 2.75% (inactive); as for `Oc1cccc(/C=N/Nc2ccc(Cl)nn2)c1O`, 13.3% (active).
The figure for `C=CCOc1cccc(CNCc2cccnc2)c1` is 4.34% (inactive); for `O=C(COC(=O)c1ccc([N+](=O)[O-])o1)NC12CC3CC(CC(C3)C1)C2` it is 2.74% (inactive).
For `Cc1ccc(S(=O)(=O)N2CCN(C(=O)Cn3c(=O)cnc4ccccc43)CC2)c(C)c1`, the inhibition was 0.34% (inactive).
The figure for `CSCCC(NC(=O)c1cc([N+](=O)[O-])cc([N+](=O)[O-])c1)c1nc2ccccc2[nH]1` (configuration not stated) is 2.67% (inactive); for `CC(C)(C)OC(=O)C1=C(CO)CS[C@@H]2[C@H](NC(=O)Cc3ccccc3)C(=O)N12` it is 0.4% (inactive).
The figure for `O=C(Oc1ccc([N+](=O)[O-])cc1)c1ccc2ccccc2n1` is 0.94% (inactive); for `NC(=O)C1CCN(C(=O)c2ccc3c(=O)n(Cc4cccc(Br)c4)c(=S)[nH]c3c2)CC1` it is 1.96% (inactive); for `NS(=O)(=O)c1cccc(NC(=O)COC(=O)c2cc([N+](=O)[O-])ccc2N2CCCC2)c1` it is 0.9% (inactive).
The figure for `Cc1ccc(OCC(=O)c2cc(C)n(Cc3ccco3)c2C)c([N+](=O)[O-])n1` is 3.36% (inactive).
Consider `O=C(NCCCN1CCCCCC1)C1CC(=O)N(C2CCCC2)C1` (configuration not stated), for which the inhibition was -0.68% (inactive).
As for `O=C(C/C(=N\NC(=O)c1ccccc1Br)C(F)(F)F)c1cccs1`, the figure is 0.69% (inactive).
The figure for `C=CC1=C(C(=O)O)N2C(=O)[C@@H](NC(=O)/C(=N/OCC(=O)O)c3csc(N)n3)[C@H]2SC1` is 97.5% (active); for `O=C(CCc1ccc(S(=O)(=O)N2CCOCC2)cc1)OCC(=O)c1ccc(Br)cc1` it is 3.02% (inactive); for `CC1(C)c2[nH]c3ccccc3c2C[C@H]2C(=O)N(N)CC(=O)N21` it is -0.5% (inactive).
As for `CCOCCCn1c(NN)nc2ccccc2c1=O`, the figure is 1.87% (inactive); as for `C=CC1=C(C(=O)O)N2C(=O)[C@@H](NC(=O)/C(=N\OCC(=O)O)c3csc(N)n3)[C@H]2SC1`, 99.5% (active); as for `CCn1cc(S(=O)(=O)c2cccc(C)c2)c(=O)c2cc(F)c(N3CCN(C)CC3)cc21`, -1.64% (inactive).
Turning to `O=C(Cc1ncc(C(F)(F)F)cc1Cl)Nc1cccc(Br)c1`, the inhibition was 0.17% (inactive).
As for `CCc1noc(C)c1C(=O)NNC(=O)c1ccc(F)cc1`, the figure is -0.34% (inactive); as for `O=C(/C=C/c1ccc([N+](=O)[O-])o1)NNC(=O)c1ccc(F)cc1`, 97.8% (active); as for `Cc1ccc(C23CC4CC(CC(C(=O)NCC(=O)O)(C4)C2)C3)cc1`, 1.92% (inactive).
The figure for `CC(C)(C)CC(=O)Nc1nnc(SCC(=O)NCc2cccs2)s1` is 1.97% (inactive).
As for `C/[N+]([O-])=C\c1ccc([N+](=O)[O-])o1`, the figure is 79% (active); as for `CN(NC(=O)C1CC(=O)N(c2ccccc2)C1)C1=NS(=O)(=O)c2ccccc21` (configuration not stated), 1% (inactive); as for `COc1ccc(CCN=C2SCC(=O)N2Cc2ccccc2)cc1OC`, 1.52% (inactive).
Regarding `O=C(CNc1ccc(F)cc1F)NC(=O)NCc1ccco1`, the inhibition was -1.79% (inactive).
